Screening data (PubChem BioAssay)
HCMV NEC inh: inhibitors of HCMV UL50-UL53 nuclear egress complex interaction; HTRF UL50-UL53 interaction, normalized percent inhibition; inhibition, % (no concentration beside the values); 190,000 compounds, 0.15% hits; in the data active means inhibition above about 27%, passing the limit was not always enough
Sa helicase inh: blocks Staphylococcus aureus DNA helicase; purified S. aureus helicase, fluorescence unwinding assay; inhibition, % (test concentration not listed); 120,000 compounds, 0.05% hits; in the data active means inhibition above about 25%, passing the limit was not always enough
Sa growth 42C: S. aureus growth inhibition | S. aureus RN4220 growth, OD600, 20 h, 42 °C; hits give low values | relative growth, % (test concentration not listed) | 170,000 compounds, 0.53% hits | AID 720641;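 active means relative growth at most 50% at the other temperature and 20+ points below 30 °C, or under 10% at both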
Numbers stand for hits; 0 = inactive; - = not tested or not shown; ! = a repeat was not active. The full list was thinned out, with hits kept by preference.

SMILES	HCMV NEC inh	Sa helicase inh	Sa growth 42C
O=C(O)c1cccc(Oc2cccc(C(F)(F)F)c2)c1	0	0	0
O=C(Nc1ccc(Cl)cc1)Nc1nc(SCc2ccccc2)ns1	0	-	-
CCc1ccc[n+](OC(=O)N(CC)CC)c1	-	0	0.1
COc1cc(OC)cc(-c2nc3ccccc3c(=O)n2OC(=O)c2cc(Cl)ccc2OC)c1	0	-	-
O=C(O)CNC(=O)Cc1ccccc1	0	-	0
O=C(Oc1cccc2cccnc12)C1CCCCC1	0	0	0
CC(=O)Nc1c(C)nc(Nc2ccc(C)cc2)nc1Nc1ccc(C)cc1	0	-	-
NC(=O)c1c(NC(=O)C2=COCCO2)sc2c1CCCC2	0	0	-
CC1(C)S[C@@H]2[C@H](NC(=O)COc3ccccc3)C(=O)N2[C@H]1C(=O)O	0	-	-0.9
COc1cccc2c1C(=O)c1c(O)c3c(c(O)c1C2=O)C[C@@](O)(C(C)=O)C[C@@H]3O[C@H]1C[C@H](N)[C@H](O)[C@H](C)O1	0	-	0
O=C(NCc1ccccc1)c1nc(S(=O)(=O)Cc2ccc(F)cc2)ncc1Cl	0	-	0
CCOC(=O)C1=C(C)NC2=C(C(=O)CC(c3ccc(Cl)cc3)C2)C1c1ccc(OC)cc1OC (centres undefined)	0	-	-
CCOc1ccc(NS(=O)(=O)c2ccc3nc(-c4ccccc4)[nH]c3c2)cc1	0	-	0
CCOC(=O)c1sc(SC)c(C(C)O)c1C (centres undefined)	0	-	0
O=C(NC1(O)C(=O)c2ccccc2C1=O)c1ccc(C(F)(F)F)cc1	58	0	0
COc1cc2ccc3c(CCN(C)C)cc(OC)c(OC)c3c2cc1OC	-	0	0
CC1CCN(Cn2nc(-c3ccc4c(c3)OCO4)oc2=S)CC1	0	0	42
O=C(Oc1cccnc1I)c1ccccc1	0	-	-
CC(=O)Nc1ccc(S(=O)(=O)N2CC=C(c3c(C)n(Cc4ccc(F)cc4)c4ccccc34)CC2)cc1	0	-	-
C(=Nc1cccnc1)c1ccccc1	0	0	0
CS(=O)(=O)c1nc(Oc2cccc(C(F)(F)F)c2)cc(Oc2cccc(C(F)(F)F)c2)n1	0	0	32
Cc1nn(C)c(C)c1Sc1ccc(Br)cc1	0	0	0
CCn1c(=O)n(-c2ccccc2)c(=O)c2cc3c(nc21)CC(C)(C)OC3	0	-	-
NC(=S)CC(=S)N1CCOCC1	0	0	0
O=C(Oc1cccc2c1C(=O)C=CC2=O)c1ccccc1	65	-	0
SMILES	HCMV NEC inh	Sa helicase inh	Sa growth 42C
CC[C@H]1OC(=O)[C@H](C)[C@@H](O[C@H]2C[C@@](C)(OC)[C@@H](O)[C@H](C)O2)[C@H](C)[C@@H](O[C@@H]2O[C@H](C)C[C@H](N(C)C)[C@H]2O)[C@](C)(O)C[C@@H](C)CN(C)[C@H](C)[C@@H](O)[C@]1(C)O	0	-	-0.9
COc1ccc(C2CC(=O)C3=C(C2)Nc2ccccc2NC3c2ccccc2Br)cc1 (centres undefined)	0	-	-
O=C(Nc1nnc(C(F)(F)F)s1)C(Cc1ccccc1)N1C(=O)C2C3C=CC(C3)C2C1=O (centres undefined)	0	0	0
CN1c2ccccc2Oc2nnc(N3CCN(Cc4ccccc4)CC3)cc21	0	0	0
Cc1cccc(NC(=O)CCn2ccc(C)n2)n1	0	0	0
Cc1ccc(C(=O)O)cc1NC1(c2ccccc2)C(=O)c2ccccc2C1=O	-	-	0
CN(C)c1ccc(C(=C2C=CC(=[N+](C)C)C=C2)c2ccc(N(C)C)cc2)cc1	0	-	0
Cc1ccc(N2C(=O)c3ccccc3C2=O)cc1	-	0	0
CCN(CC)c1ccc(C=C2C(=O)c3ccccc3C2=O)c(OC)c1	-	0	0
O=C(COc1ncnc2c(Cl)cc(Cl)cc12)NCc1ccc2c(c1)OCO2	0	0	0
CCn1c(=O)c2sccc2n2c(SCc3ccc(Br)cc3)nnc12	0	-	-
CCN(C(=O)CSc1nnc(-c2ccccc2)c(-c2ccccc2)n1)C1CCS(=O)(=O)C1 (centres undefined)	0	0	0
Cc1cccc(CS(=O)(=O)c2ncc(Cl)c(C(=O)NCc3ccccc3)n2)c1	0	-	1.6
O=C1c2ccccc2-c2nc3nnnn3nc21	103	-	-
CCOc1ccc(-c2nc3ccc(-c4nc5ccc(N6CCN(C)CC6)cc5[nH]4)cc3[nH]2)cc1	75	-	-
Cc1ccc(O)cc1	0	-	0
COC(=O)CN(C#N)c1nc(C)cc(C)n1	0	0	0
Cc1ccc2c(c1)sc(=NC(=O)CN1C(=O)c3ccccc3C1=O)n2C	0	0	0
c1cncc(CNc2nc3ccccc3n3cnnc23)c1	-	0	0
COc1cccc(OCc2nnc(SCc3ccccc3)n2C)c1	0	0	3.8
CCC(C(=O)N1CCN(Cc2ccc3c(c2)OCO3)CC1)N1C(=O)CCn2nc(C)cc21 (centres undefined)	0	-	-
CC1CN(S(=O)(=O)c2ccc(C(=O)NC3=NCCS3)cc2)CC(C)O1 (centres undefined)	0	0	0
O=S(=O)(c1ccc(Cl)cc1)N1CCc2ccccc21	0	0	0.3
O=C(Cc1ccccc1)NC1(O)C(=O)c2ccccc2C1=O	50	-	0
CCCn1c(CCC(=O)NCCc2ccc(OC)cc2OC)nc2cccnc21	0	0	0
SMILES	HCMV NEC inh	Sa helicase inh	Sa growth 42C
CC1(C)S[C@H]2C(NC(=O)C(N)c3ccccc3)C(=O)N2C1C(=O)O (some centres undefined)	0	-	-
O=C(c1c[nH]c2ccccc12)N1CCOCC1	0	-	-
CCOC(=O)c1c(C)n(-c2ccccc2)c2c1cc(OC(=O)C(C)C)c1ccccc12	0	-	-
CC1CN(Cn2nc(-c3ccc4c(c3)OCO4)oc2=S)CC(C)O1 (centres undefined)	0	0	0
O=C(Oc1cccc2cccnc12)c1ccccc1	0	0	1.7!
O=c1c(S(=O)(=O)c2ccc(F)c(F)c2)c[nH]c2c(F)c(Cl)ccc12	0	-	-
Cc1ccc(-n2sc3ccccc3c2=O)cc1	-	0	1.1
CN1c2ccccc2Oc2nnc(Cl)cc21	105	0	0
Cc1ccc(C(=O)NC2(O)C(=O)c3ccccc3C2=O)cc1C	59	-	0
Cc1ccc(/C=c2/sc3nc(=O)cnn3c2=O)cc1	72	0	0
N#Cc1nc2c(nc1C#N)-c1ccccc1C2=O	0	0	0
COCCN(CCOC)S(=O)(=O)c1ccc(C(=O)Nc2nnc(-c3cccc([N+](=O)[O-])c3)s2)cc1	0	-	-
COc1ccc(CNC(=O)c2ccc(CSc3nc4cccnc4n3Cc3ccccc3)cc2)cc1	0	-	-
CCOC(=O)Cc1c[nH]c2ccccc12	0	0	0
Cc1nn(-c2ccccc2)c2c1N(CC(=O)NC1CCN(Cc3ccccc3)CC1)C(=O)CS2	0	-	-
CSc1ncccc1C(=O)NC1(O)C(=O)c2ccccc2C1=O	56	-	0
COc1cccc2c1C(=O)c1c(O)c3c(c(O)c1C2=O)C[C@@](O)(C(=O)CO)CC3O[C@H]1CC(N)C(O)C(C)O1 (some centres undefined)	0	-	-
CCN(C(=O)CSc1nc(C)cc(C)c1C(N)=O)C1CCS(=O)(=O)C1 (centres undefined)	0	0	-1.2
O=C(Nc1c[nH]c2ccccc12)c1cc(-c2ccc(F)cc2)n[nH]1	0	-	-
Cc1nc(C(=O)NC2(O)C(=O)c3ccccc3C2=O)cs1	60	-	0
Cc1[nH]n(-c2ccccc2)c(=O)c1C1=c2ccccc2=NC1=O	68	0	0
COc1cccc2c1C(=O)c1c(O)c3c(c(O)c1C2=O)C[C@@](O)(C(=O)CO)C[C@@H]3O[C@H]1C[C@H](N)[C@@H](O)[C@H](C)O1	-	-	2.0
O=C(NC1(O)C(=O)c2ccccc2C1=O)c1ccccn1	0	0	0
CCOC(=O)c1c(C)[nH]c(C(=O)N2CCC(CC(=O)NC(C)c3ccccc3)CC2)c1C (centres undefined)	0	-	-
